A short description of assay [1]: Nuclear factor erythroid 2-related factor 2/antioxidant responsive element (Nrf2/ARE) small molecule agonists: qHTS cell viability counter screen in human keratinocytes (AID 1919968; active = well fitted curve in the direction sought with a large enough effect in the repeat runs; an effect the other way counts as inactive or inconclusive; also: nearly all actives have a fitted effect of over 55% in size). The method in brief: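 Cytotoxicity was multiplexed with the Nrf2/ARE luciferase assay in the same wells. Stably transfected HaCaT keratinocytes were treated with test compounds for 23 h at 37 C. Cell viability was then measured by CellTiter-Fluor fluorescence.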
A general note: In qHTS, concentration-response curves come from the screen itself.

The nature of assay [2]: Nuclear factor erythroid 2-related factor 2/antioxidant responsive element (Nrf2/ARE) small molecule agonists: luciferase reporter gene qHTS assay in human keratinocytes (AID 1919969). Also: nearly all actives have a fitted effect of over 35% in size. Also: potency is read from the fitted curve at half-maximal effect. On the technique in general: In a reporter assay the amount or activity of a reporter protein is the signal.
For assay [3], the target named is Gonadotropin-releasing hormone receptor (Homo sapiens) (UniProt P30968). Description: Human gonadotropin-releasing hormone receptor (GnRHR) small molecule agonists, calcium flux assay in GnRHR-HEK293 cells (AID 1920063). Also: nearly all actives have a fitted effect of over 35% in size. In outline:
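Agonist activity was measured as intracellular calcium flux in HEK293 cells engineered to stably express human GnRHR. After dye loading for 1 hour at 37 C, compounds in DMSO were added and fluorescence was followed for 3 minutes.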

In assay [4] the target is KiSS-1 receptor (Homo sapiens) (UniProt Q969F8). Briefly: Human kisspeptin (KISS1R) small molecule agonists, calcium flux assay in KISS1R-HEK293 cells (AID 1920064; active = well fitted curve in the direction sought with a large enough effect in the repeat runs; an effect the other way counts as inactive or inconclusive). In outline: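 Agonist activity is monitored as intracellular calcium rise in engineered HEK293 cells carrying human KISS1R. Cells are dye-loaded for 1 h at 37 C before compound addition, and fluorescence is recorded for 3 min.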

Assay [5] is described as follows: G protein-coupled receptor (GPCR) small molecule agonists, calcium flux assay: HEK293 wild type cell line counter screen (AID 1920065). The method in brief:
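Seed cells, incubate 18 h (37 C, 5% CO2); add calcium dye, 1 h at 37 C; pin-transfer compounds, ATP control or DMSO; read fluorescence 480/540 nm each second for 3 min.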
In general terms: Calcium assays in cells follow changes in intracellular calcium, usually with a dye or a luminescent sensor.

A short description of assay [6]: p53 small molecule agonists, cell-based qHTS assay with human liver microsomes (AID 1963577).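 Also: p53 response element beta-lactamase reporter cells with liver microsomes plus NADPH.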 In outline: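 Metabolically competent format: test substances, human liver microsomes and NADPH (both 0.5 mg/mL final) incubated with p53RE-bla cells 16 h at 37 C. Beta-lactamase reporter signal then quantified by fluorescence.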
The nature of assay [7]: p53 small molecule agonists, cell-based qHTS assay with rat liver microsomes (AID 1963578). The method in brief:
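Each plate received p53RE-bla cells, then compound, then rat liver microsomes and NADPH (both 0.5 mg/mL final). Plates were held 16 h at 37 C, and beta-lactamase activity was detected with LiveBLAzer over 2 h.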

Assay [8] in a line: p53 small molecule agonists, cell-based qHTS assay with human liver microsomes: qHTS cell viability counter screen (AID 1963579). Also: nearly all actives have a fitted effect of over 45% in size. The method in brief:
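Tox21 library compounds, delivered from DMSO stocks, were tested on p53RE-bla cells together with 0.5 mg/mL human liver microsomes and 0.5 mg/mL NADPH (final) over 16 h at 37 C; CellTiter-Glo luminescence served as the cytotoxicity measure.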

Assay [9] can be described thus: p53 small molecule agonists, cell-based qHTS assay: qHTS cell viability counter screen (AID 1963581). Also: nearly all actives have a fitted effect of over 45% in size. The method in brief:
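Viability was counter-screened in parallel with the p53 agonist reporter by measuring intracellular ATP luminescence in the same HCT-116 p53RE-bla wells after 16 h compound treatment at 37 C.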

Assay [10] is described as follows: p53 small molecule agonists, cell-based qHTS assay (AID 1963582; active = well fitted activation curve with a large enough effect in the signal ratio in the repeat runs, not every such curve was filed as active; the % refers to the signal ratio). The method in brief:
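Cells carrying a p53-responsive bla reporter are treated with test compounds for 16 h at 37 C; beta-lactamase activity is then detected with LiveBLAzer B/G FRET substrate after 2 h at room temperature.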

Assay [11] has as its target 5-hydroxytryptamine receptor 2A (Homo sapiens) (UniProt P28223). Briefly: 5-hydroxytryptamine receptor 2A (HTR2A) small molecule antagonists, cell-based qHTS assay (AID 1963586). Also: nearly all actives have a fitted effect of over 45% in size. In outline:
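CHO cells stably expressing human HTR2A were plated for 18 h at 37 C, then loaded with calcium dye for 1 h. Compounds were preincubated 5 min at room temperature before DOI (4 nM solution) was added. Kinetic fluorescence was read for 3 min.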

Assay [12] deals with Muscarinic acetylcholine receptor M1 (Homo sapiens) (UniProt P11229). Description: Cholinergic receptor muscarinic 1 (CHRM1) small molecule antagonists, cell-based qHTS assay (AID 1963588). Also: nearly all actives have a fitted effect of over 40% in size. In outline: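 Compounds were tested at 15 concentrations in three independent runs. Dye-loaded CHRM1-CHO cells were exposed 5 min at room temperature before stimulation by acetylcholine added at 50nM. Intracellular calcium was read kinetically on FDSS for 3 min.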

The target is the same in assay [13]. Description: Cholinergic receptor muscarinic 1 (CHRM1) small molecule agonists, cell-based qHTS assay (AID 1963589). Also: nearly all actives have a fitted effect of over 35% in size. In outline: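 Cells were plated and incubated 18 h at 37 C/5% CO2, loaded with calcium dye for 1 h at 37 C, then treated with compounds in DMSO. Fluorescence was recorded kinetically at 1 sec intervals.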
The nature of assay [14]: cAMP Responsive Elements (CRE) small molecule agonists, cell-based qHTS assay (AID 1963590). In outline:
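Cells carrying a CRE-driven beta-lactamase reporter (HEK 293T) are seeded, incubated overnight (18 h), and treated with test compounds for 3 h at 37 C; reporter activity is then detected with a FRET substrate after 2 h at room temperature.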

Assay [15] is described as follows: cAMP Responsive Elements (CRE) small molecule antagonists, cell-based qHTS assay (AID 1963591; active = well fitted inhibition curve with a large enough effect in the signal ratio in the repeat runs, not every such curve was filed as active; the % refers to the signal ratio). The method in brief:
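Cells (CRE-bla HEK 293T, DMEM with 10% dialyzed FBS and 25 mM HEPES) are seeded and incubated 18 h. Compounds are added with NKH477 agonist at 0.25 uM final for 3 h, then FRET substrate for 2 h.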

Assay [16] concerns the target Beta-2 adrenergic receptor (Homo sapiens) (UniProt P07550). Description: Adrenergic beta2 receptor (ADRB2) small molecule antagonists, cell-based qHTS assay (AID 1963592). Also: series mostly up to about 92 µM; nearly all actives have a fitted effect of over 50% in size. The method in brief:
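Assay format: CHO-ADRB2 cells, 18-20hr seeding at 37C/5% CO2, then compound plus 1nM isoproterenol agonist mix for 0.5hr RT. Homogeneous time-resolved fluorescence cAMP detection after 1hr, expressed as 665/615 nm ratio.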

Assay [17] has as its target D(2) dopamine receptor (Homo sapiens) (UniProt P14416). Description: Dopamine D2 receptor (DRD2) small molecule agonists, cell-based qHTS assay (AID 1963594). Also: nearly all actives have a fitted effect of over 35% in size. The method in brief: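 HEK293 cells stably expressing human DRD2, pre-treated with PDE inhibitor Ro20-1724 (0.1 mM final) and compound 10 min at room temperature, then stimulated with NKH477 (200nM […]) for 30 min. cAMP read by HTRF (665/620 nm).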

For assay [18] the target is unchanged. Description: Dopamine D2 receptor (DRD2) small molecule antagonists, cell-based qHTS assay (AID 1963595; active = well fitted inhibition curve with a large enough effect in the signal ratio in the repeat runs, with a control signal flat; the % refers to the signal ratio). In outline:
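HEK293 cells stably expressing DRD2 were preincubated with 0.1 mM Ro20-1724, then with compound for 10 min at room temperature. Cells were stimulated with 200 nM NKH477 plus 12 nM quinpirole for 30 min, and cAMP was read by HTRF.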

Assay [19] has as its target 5-hydroxytryptamine receptor 2A (Homo sapiens) (UniProt P28223). Description: 5-hydroxytryptamine receptor 2A (HTR2A) small molecule agonists, cell-based qHTS assay (AID 1963587). Also: nearly all actives have a fitted effect of over 30% in size. The method in brief: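 CHO cells stably expressing human HTR2A, plated 18 h, loaded with calcium dye 1 h at 37 C. Agonist mode: compounds added and intracellular calcium fluorescence recorded kinetically for 2 min at 1 sec intervals.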

The nature of assay [20]: p53 small molecule agonists, cell-based qHTS assay with rat liver microsomes: qHTS cell viability counter screen (AID 1963580). Also: nearly all actives have a fitted effect of over 45% in size. The method in brief:
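Cytotoxicity counter screen: intracellular ATP measured by CellTiter-Glo luminescence in the same wells as the beta-lactamase reporter read, on HCT-116 p53RE-bla cells exposed 16 h at 37 C to compounds with rat liver microsomes and NADPH, each 0.5 mg/mL final.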

Where “and” joins values, the source holds several entries; their conditions need not be identical. Equal entries are not always repeated. A number with no mark means an inactive call. Records with an inconclusive call do not appear. Calls of active or inactive are those of the source. Unless noted, calls follow the shape of the full dose curve.
% is scaled to controls: 0 for no effect and ±100 for the full control effect.

Gonadotropin-releasing hormone receptor (Homo sapiens), sequence (P30968 whole entry, looked up): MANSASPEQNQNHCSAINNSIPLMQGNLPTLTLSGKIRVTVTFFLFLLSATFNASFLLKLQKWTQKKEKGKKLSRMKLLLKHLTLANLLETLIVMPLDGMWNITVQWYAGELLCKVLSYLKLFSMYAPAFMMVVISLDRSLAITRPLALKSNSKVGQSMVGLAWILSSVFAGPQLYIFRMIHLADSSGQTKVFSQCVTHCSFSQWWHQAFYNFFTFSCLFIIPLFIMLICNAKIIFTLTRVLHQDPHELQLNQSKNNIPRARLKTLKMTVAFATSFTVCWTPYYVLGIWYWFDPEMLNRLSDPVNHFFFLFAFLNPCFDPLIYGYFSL
Muscarinic acetylcholine receptor M1 (Homo sapiens), sequence (P11229 whole entry, looked up): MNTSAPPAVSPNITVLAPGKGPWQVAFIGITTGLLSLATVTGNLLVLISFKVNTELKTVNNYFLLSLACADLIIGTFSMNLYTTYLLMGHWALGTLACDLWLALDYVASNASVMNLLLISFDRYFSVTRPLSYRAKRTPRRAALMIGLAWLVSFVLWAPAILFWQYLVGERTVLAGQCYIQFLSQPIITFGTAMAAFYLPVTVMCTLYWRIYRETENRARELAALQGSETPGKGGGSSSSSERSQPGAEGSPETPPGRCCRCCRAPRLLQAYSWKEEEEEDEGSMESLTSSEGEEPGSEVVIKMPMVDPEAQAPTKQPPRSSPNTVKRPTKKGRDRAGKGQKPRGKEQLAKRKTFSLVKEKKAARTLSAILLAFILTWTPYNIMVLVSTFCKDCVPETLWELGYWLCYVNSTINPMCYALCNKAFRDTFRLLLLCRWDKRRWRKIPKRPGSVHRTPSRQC
KiSS-1 receptor (Homo sapiens), sequence (Q969F8 whole entry, looked up): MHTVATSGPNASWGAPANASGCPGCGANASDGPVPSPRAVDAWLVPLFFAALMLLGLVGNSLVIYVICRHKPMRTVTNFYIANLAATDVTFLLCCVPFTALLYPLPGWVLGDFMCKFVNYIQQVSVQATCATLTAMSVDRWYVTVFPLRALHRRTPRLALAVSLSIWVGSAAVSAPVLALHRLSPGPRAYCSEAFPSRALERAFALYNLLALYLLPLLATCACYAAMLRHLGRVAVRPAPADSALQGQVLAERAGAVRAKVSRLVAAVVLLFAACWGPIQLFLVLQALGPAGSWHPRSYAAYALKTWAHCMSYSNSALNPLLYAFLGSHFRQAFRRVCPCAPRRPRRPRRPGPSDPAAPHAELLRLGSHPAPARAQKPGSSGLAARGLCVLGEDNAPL
D(2) dopamine receptor (Homo sapiens), sequence (P14416 whole entry, looked up): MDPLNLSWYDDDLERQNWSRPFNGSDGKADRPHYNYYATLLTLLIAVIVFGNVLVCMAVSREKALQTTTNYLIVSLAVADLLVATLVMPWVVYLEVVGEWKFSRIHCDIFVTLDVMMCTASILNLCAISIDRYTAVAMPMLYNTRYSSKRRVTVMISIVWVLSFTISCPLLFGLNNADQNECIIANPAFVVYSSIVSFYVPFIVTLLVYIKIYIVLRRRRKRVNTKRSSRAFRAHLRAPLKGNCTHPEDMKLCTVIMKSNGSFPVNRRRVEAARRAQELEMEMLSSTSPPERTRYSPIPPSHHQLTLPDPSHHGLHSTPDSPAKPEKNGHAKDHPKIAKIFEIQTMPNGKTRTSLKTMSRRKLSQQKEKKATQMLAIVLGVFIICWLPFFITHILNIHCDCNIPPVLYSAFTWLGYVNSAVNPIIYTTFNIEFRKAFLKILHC
5-hydroxytryptamine receptor 2A (Homo sapiens), sequence (P28223 whole entry, looked up): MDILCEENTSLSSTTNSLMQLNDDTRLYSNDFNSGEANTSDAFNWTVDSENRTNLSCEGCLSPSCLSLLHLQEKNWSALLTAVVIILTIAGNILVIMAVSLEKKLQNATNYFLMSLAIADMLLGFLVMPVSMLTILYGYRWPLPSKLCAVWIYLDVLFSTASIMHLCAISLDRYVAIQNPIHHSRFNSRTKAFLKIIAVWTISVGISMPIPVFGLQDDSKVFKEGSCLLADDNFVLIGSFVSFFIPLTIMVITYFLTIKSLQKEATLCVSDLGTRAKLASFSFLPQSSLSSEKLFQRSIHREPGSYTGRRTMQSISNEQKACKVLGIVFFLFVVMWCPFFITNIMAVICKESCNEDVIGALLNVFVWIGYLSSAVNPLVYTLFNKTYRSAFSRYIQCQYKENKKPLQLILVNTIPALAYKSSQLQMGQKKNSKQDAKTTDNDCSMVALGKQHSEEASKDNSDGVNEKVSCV
Beta-2 adrenergic receptor (Homo sapiens), sequence (P07550 whole entry, looked up): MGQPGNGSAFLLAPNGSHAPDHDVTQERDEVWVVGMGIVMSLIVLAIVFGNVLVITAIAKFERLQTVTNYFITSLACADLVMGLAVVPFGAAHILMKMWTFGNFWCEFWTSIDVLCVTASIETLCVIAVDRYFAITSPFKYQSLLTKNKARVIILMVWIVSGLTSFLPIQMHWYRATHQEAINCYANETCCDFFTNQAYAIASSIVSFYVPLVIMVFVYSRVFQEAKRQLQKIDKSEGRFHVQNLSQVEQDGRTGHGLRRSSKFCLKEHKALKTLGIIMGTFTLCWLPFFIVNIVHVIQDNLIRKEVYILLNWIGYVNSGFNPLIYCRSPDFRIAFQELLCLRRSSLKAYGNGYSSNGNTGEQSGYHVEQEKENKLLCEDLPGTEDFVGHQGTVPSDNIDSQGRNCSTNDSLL

Turning to `[O]=[Cr][O][Cr]=[O]`, the Potency result in [1], in assay [2], in [3], in assay [4], in assay [5] and in [6] was “inactive” throughout. Besides, the Potency entry in assay [7], in assay [8], in assay [9], in assay [10], in assay [11] and in assay [12] was “inactive” in each case. Moreover, the Potency result in assay [13], in assay [14], in [15], in assay [16], in assay [17] and in [18] was “inactive” throughout.

`C=C(C)C(=O)OCC1CO1` (stereo not given): the Potency entry in assay [1], in assay [2], in assay [3], in assay [4], in assay [5] and in assay [6] was “inactive” each time. For the same compound, the Potency entry in assay [7], in assay [8], in assay [9], in assay [10], in assay [11] and in assay [19] was “inactive” each time. Also, the Potency result in [12], in assay [13], in assay [14], in [15], in [16] and in [17] was “inactive” throughout. Moreover, in assay [18], the Potency result is “inactive”.

In the case of `CCCN(CCC)c1c([N+](=O)[O-])cc(C(C)C)cc1[N+](=O)[O-]`, the Potency result in assay [1], in [3], in assay [4], in [5], in [6] and in assay [7] was “inactive” each time. Moreover, the Potency entry in assay [8], in assay [9], in assay [10], in [11], in [19] and in [12] was “inactive” in each case. The Potency result in [13], in assay [14], in assay [15], in assay [16], in assay [17] and in assay [18] was “inactive” in each case. In assay [2], the Potency was 9.48 µM (active) and 15.4 µM (active).

For `N#CCBr`, the Potency entry in assay [1], in assay [2], in [3], in [4], in [5] and in assay [6] was “inactive” each time. Further, the Potency entry in assay [7], in assay [20], in [9], in [10], in assay [11] and in assay [19] was “inactive” each time. Moreover, the Potency entry in assay [12], in assay [13], in [14], in assay [15], in assay [16] and in assay [17] was “inactive” in each case. The Potency entry in assay [18] was “inactive”.

Take `CCOC(=O)c1ccccc1S(=O)(=O)NC(=O)Nc1nc(Cl)cc(OC)n1`: the Potency entry in assay [1], in assay [2], in assay [3], in [4], in assay [5] and in assay [6] was “inactive” throughout. Besides, the Potency entry in [7], in assay [8], in [9], in assay [10], in [11] and in assay [19] was “inactive” each time. In addition, the Potency entry in assay [12], in assay [13], in assay [14], in [15], in assay [16] and in assay [17] was “inactive” in each case. Besides, the Potency result in assay [18] is “inactive”.

Take `NC(=O)O`: the Potency result in assay [1], in assay [2], in assay [3], in assay [4], in assay [5] and in assay [6] was “inactive” throughout. In addition, the Potency entry in assay [7], in assay [8], in assay [9], in assay [11], in assay [19] and in assay [12] was “inactive” throughout. In addition, the Potency entry in assay [13], in [14], in [15], in [16] and in assay [18] was “inactive” throughout.

As to `Brc1c(Br)c(Br)c(Oc2c(Br)c(Br)c(Br)c(Br)c2Br)c(Br)c1Br`, the activity change, negative = cytotoxicity in assay [1] was -0.108% [at 19 µM]; in [8], 1.7% [at 13.5 µM]; in assay [9], 13.8% [at 13.5 µM]. Also, the activity, positive = activation in assay [2] was -3.66% [at 19 µM]. The activity change in assay [3] is -0.419% [at 11.8 µM, active compounds read high]. The activation is -2.44% [at 15.8 µM] in assay [4]; 1.15% [at 11.8 µM] in assay [5]; -0.0858% [at 13.5 µM] in [6]; 0.633% [at 13.6 µM] in assay [7]; 0.0757% [at 13.5 µM] in assay [10]; 1.53% [at 15.9 µM] in assay [19]. Further, the activation is -0.663% [at 15.8 µM] in assay [13], 0.588% [at 19 µM] in assay [14] and 4.7% [at 19 µM] in assay [17]. Moreover, the results for the activity, negative = inhibition in assay [11] and in assay [12] were 9.26% [at 12.7 µM] and -22.2% [at 12.6 µM], respectively. The figures for the activity change, negative = inhibition in assay [15], in assay [16] and in assay [18] were -8.08% [at 18.9 µM], 1.07% [at 19 µM] and 0.371% [at 18.9 µM], respectively.

(Values after PubChem BioAssay (Tox21).)
